Assay results: PubChem BioAssay (Tox21)
Values joined by “and” are separate entries in the source; they are usually repeats but may differ in a detail not shown here. Equal values may be shown once. Records with an inconclusive call do not appear. Active and inactive are the calls of the source. Unless noted, calls follow the shape of the dose curve; as a rule, active = well fitted curve in the direction sought with a large enough effect in the repeat runs; inconclusive = weak or mixed curves; inactive = no such curve, though single readings can be large; an effect the other way counts as inactive or inconclusive.

Experiments:
[1] = qHTS assay to identify small molecule antagonists of the estrogen related receptor (ERR) signaling pathway from Tox21 library (AID 1224848); conditions: ERR reporter cell line, luciferase antagonist mode, 18 h; series mostly up to 92.4 µM; also: nearly all actives have a fitted effect of over 50% in size; also: potency is read from the fitted curve at half-maximal effect
How it was run: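 Cells: ERR line, 2,000/well; 6 h preincubation 37 C/5% CO2. Cpd in DMSO via pin tool; 18 h, 37 C. ONE-Glo, 30 min RT, luminescence.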

[2] = qHTS assay to identify small molecule agonists of the estrogen related receptor (ERR) signaling pathway from Tox21 library (AID 1224849; calls by dose curve; also: nearly all actives have a fitted effect of over 15% in size); conditions: ERR reporter cell line, ONE-Glo luciferase, 18 h
How it was run: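 ERR reporter cell line (NTP) seeded, rested 6 h at 37 C/5% CO2, then pinned with Tox21 compounds in DMSO. After 18 h at 37 C, ONE-Glo luciferase luminescence was read following 30 min at room temperature.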

[3] = qHTS RealTime-Glo MT Cell Viability Assay in HepG2 cells - 24 hour (AID 1224867); conditions: RealTime-Glo luminescence; series mostly up to 76.8 µM; also: nearly all actives have a fitted effect of over 50% in size
How it was run: (§1)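 Viability was tracked continuously by NanoLuc luminescence from prosubstrate reduced by living HepG2 cells, at successive time points over 40 h of compound exposure. Cells with reagent were preincubated 5 h at 37 °C before compound addition.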

[4] = qHTS RealTime-Glo MT Cell Viability Assay in HEK293 cells - 32 hour (AID 1224868); conditions: RealTime-Glo luminescence; series mostly up to 76.8 µM; also: top concentration of the series differs between compounds; nearly all actives have a fitted effect of over 50% in size
How it was run: (§2)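 Viability tracked continuously by luminescence as live cells reduce a prosubstrate for NanoLuc; HEK293 cells preincubated 5 h, compound-treated at 37 C, and read at 0, 8, 16, 24, 32 and 40 h.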

[5] = A CellTox Green Cytotoxicity Assay to monitor cytotoxicity in HEK293 cells - 0 hour (AID 1224869); conditions: CellTox Green fluorescence; series mostly up to 76.8 µM; also: nearly all actives have a fitted effect of over 50% in size
How it was run: (§3)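 HEK293 cells premixed with CellTox Green dye were seeded at 600 cells/well and left 5 h at 37 C/5% CO2 before pin transfer of 23 nL compound in DMSO. Fluorescence from dye bound to dead-cell DNA was read during 40 h treatment.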

[6] = qHTS RealTime-Glo MT Cell Viability Assay in HepG2 cells - 40 hour (AID 1224870); conditions: RealTime-Glo luminescence; series mostly up to 76.8 µM; also: nearly all actives have a fitted effect of over 50% in size
How it was run: (§4)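 HepG2 cells mixed with RealTime-Glo MT reagents (NanoLuc plus cell-permeant prosubstrate) were seeded at 600 cells/well, incubated 5 h at 37 C/5% CO2, then pinned with compounds in DMSO; nonlytic luminescence tracked viability during 40 h treatment.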

[7] = A CellTox Green Cytotoxicity Assay to monitor cytotoxicity in HEK293 cells - 40 hour (AID 1224871); conditions: CellTox Green fluorescence; series mostly up to 76.8 µM; also: nearly all actives have a fitted effect of over 45% in size
How it was run: as §3

[8] = qHTS RealTime-Glo MT Cell Viability Assay in HEK293 cells - 16 hour (AID 1224872); conditions: RealTime-Glo luminescence; series mostly up to 76.8 µM
How it was run: as §2

[9] = qHTS RealTime-Glo MT Cell Viability Assay in HEK293 cells - 40 hour (AID 1224874); conditions: RealTime-Glo luminescence; max response: active compounds read low; also: nearly all actives have a fitted effect of over 50% in size
How it was run: (§5)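 HEK293 cells mixed with RealTime-Glo reagents (NanoLuc plus cell-permeant prosubstrate) at 600 cells/well, preincubated 5 h at 37 C/5% CO2, then given 23 nL compound in DMSO. Nonlytic luminescence from viable cells was read at 0, 8, 16, 24, 32 and 40 h.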

[10] = A CellTox Green Cytotoxicity Assay to monitor cytotoxicity in HEK293 cells - 24 hour (AID 1224875); conditions: CellTox Green fluorescence; series mostly up to 76.8 µM; also: nearly all actives have a fitted effect of over 45% in size
How it was run: as §3

[11] = A CellTox Green Cytotoxicity Assay to monitor cytotoxicity in HepG2 cells - 16 hour (AID 1224876); conditions: CellTox Green fluorescence; series mostly up to 76.8 µM; also: nearly all actives have a fitted effect of over 45% in size
How it was run: (§6)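 HepG2 cells were seeded together with the CellTox Green dye at 600 cells/well, left 5 h at 37 C/5% CO2, then given compounds in DMSO. Fluorescence from dye bound to dead-cell DNA was read repeatedly over 40 h of treatment at 37 C.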

[12] = qHTS RealTime-Glo MT Cell Viability Assay in HepG2 cells - 32 hour (AID 1224877); conditions: RealTime-Glo luminescence; series mostly up to 76.8 µM; also: nearly all actives have a fitted effect of over 55% in size
How it was run: as §1

[13] = A CellTox Green Cytotoxicity Assay to monitor cytotoxicity in HepG2 cells - 24 hour (AID 1224878); conditions: CellTox Green fluorescence; series mostly up to 76.8 µM; also: nearly all actives have a fitted effect of over 45% in size
How it was run: as §6

[14] = A CellTox Green Cytotoxicity Assay to monitor cytotoxicity in HepG2 cells - 40 hour (AID 1224879); conditions: CellTox Green fluorescence; series mostly up to 76.8 µM; also: nearly all actives have a fitted effect of over 40% in size
How it was run: as §6

[15] = A CellTox Green Cytotoxicity Assay to monitor cytotoxicity in HEK293 cells - 32 hour (AID 1224881); conditions: CellTox Green fluorescence; series mostly up to 76.8 µM; also: nearly all actives have a fitted effect of over 40% in size
How it was run: as §3

[16] = A CellTox Green Cytotoxicity Assay to monitor cytotoxicity in HepG2 cells - 0 hour (AID 1224882); conditions: CellTox Green fluorescence; series mostly up to 76.8 µM; also: nearly all actives have a fitted effect of over 35% in size
How it was run: as §6

[17] = A CellTox Green Cytotoxicity Assay to monitor cytotoxicity in HepG2 cells - 32 hour (AID 1224883); conditions: CellTox Green fluorescence; series mostly up to 76.8 µM; also: nearly all actives have a fitted effect of over 50% in size
How it was run: as §6

[18] = A CellTox Green Cytotoxicity Assay to monitor cytotoxicity in HEK293 cells - 8 hour (AID 1224884); conditions: CellTox Green fluorescence; series mostly up to 76.8 µM; also: nearly all actives have a fitted effect of over 35% in size
How it was run: as §3

[19] = qHTS RealTime-Glo MT Cell Viability Assay in HepG2 cells - 8 hour (AID 1224873); conditions: RealTime-Glo luminescence; series mostly up to 76.8 µM; also: nearly all actives have a fitted effect of over 55% in size
How it was run: as §4

[20] = qHTS RealTime-Glo MT Cell Viability Assay in HEK293 cells - 0 hour (AID 1224880); conditions: RealTime-Glo luminescence; series mostly up to 76.8 µM
How it was run: as §5
% is scaled to controls: 0 for no effect and ±100 for the full control effect.

Nc1ccccc1C(=O)O
inactive: Potency [1] | activity change, positive = activation ([2]; at 42.5 µM (top of the series)) 5.44% | activity change, positive = activation ([2]; at 92.4 µM (top of the series)) 6.82% | outcome [3] | Potency [4] | Potency [5] | outcome [6] | Potency [7] | outcome [8] | max response [9] 10.4% and 8.34% | Potency [10] | Potency [11] | outcome [12] | Potency [13] | Potency [14] | Potency [15] | Potency [16] | Potency [17] | Potency [18]

OC(O)C(Cl)(Cl)Cl
inactive: Potency [1] | activity change, positive = activation ([2]; at 42.5 µM (top of the series)) 0.553% | activity change, positive = activation ([2]; at 92.4 µM (top of the series)) -4.47% | outcome [3] | Potency [4] | Potency [5] | outcome [6] | Potency [7] | outcome [8] | outcome [19] | max response [9] -9.37% and 5.84% | Potency [10] | Potency [11] | outcome [12] | Potency [13] | Potency [14] | outcome [20] | Potency [15] | Potency [16] | Potency [17] | Potency [18]

CCc1cccc(C)c1N(C(=O)CCl)C(C)COC (stereo not drawn)
inactive: activity change, positive = activation ([2]; at 92.4 µM (top of the series)) -45.5% and -42% | outcome [3] | Potency [4] | Potency [5] | outcome [6] | Potency [7] | outcome [8] | outcome [19] | max response [9] -0.256% and -7.36% | Potency [10] | Potency [11] | outcome [12] | Potency [13] | Potency [14] | outcome [20] | Potency [15] | Potency [16] | Potency [17] | Potency [18]
active: Potency [1] 51.3 µM and 54.5 µM

CN(N=O)c1ccccc1
inactive: Potency [1] | activity change, positive = activation ([2]; at 92.4 µM (top of the series)) 0% and 7.25% | outcome [3] | Potency [4] | Potency [5] | outcome [6] | Potency [7] | outcome [8] | outcome [19] | max response [9] 9.26% and 4.33% | Potency [10] | outcome [12] | Potency [13] | Potency [14] | outcome [20] | Potency [15] | Potency [16] | Potency [17] | Potency [18]

CC1OC(C)OC(C)O1 (stereo not drawn)
inactive: Potency [1] | activity change, positive = activation ([2]; at 42.5 µM (top of the series)) 4.56% | activity change, positive = activation ([2]; at 92.4 µM (top of the series)) 4.37% | outcome [3] | Potency [4] | Potency [5] | outcome [6] | Potency [7] | outcome [8] | outcome [19] | max response [9] 8.31% and 5.6% | Potency [10] | outcome [12] | Potency [13] | Potency [14] | outcome [20] | Potency [15] | Potency [16] | Potency [17] | Potency [18]

CNC(=O)Oc1ccccc1OC(C)C
inactive: Potency [1] | activity change, positive = activation ([2]; at 92.4 µM (top of the series)) 0.314% | outcome [3] | Potency [4] | Potency [5] | outcome [6] | Potency [7] | outcome [8] | max response [9] 0.581% and -1.94% | Potency [10] | Potency [11] | outcome [12] | Potency [13] | Potency [14] | outcome [20] | Potency [15] | Potency [16] | Potency [17] | Potency [18]

CC(C#N)CCC#N (stereo not drawn)
inactive: Potency [1] | activity change, positive = activation ([2]; at 92.4 µM (top of the series)) 5.4% and 2.56% | outcome [3] | Potency [4] | Potency [5] | outcome [6] | Potency [7] | outcome [8] | outcome [19] | max response [9] 6.71% and -8.28% | Potency [10] | outcome [12] | Potency [13] | Potency [14] | outcome [20] | Potency [15] | Potency [16] | Potency [17] | Potency [18]

CC(C)OC(=O)Nc1ccccc1
inactive: Potency [1] | activity change, positive = activation ([2]; at 92.4 µM (top of the series)) 8.94% and -18.7% | outcome [3] | Potency [4] | Potency [5] | outcome [6] | Potency [7] | outcome [8] | outcome [19] | max response [9] 1.67% and 0.253% | Potency [10] | Potency [11] | outcome [12] | Potency [13] | Potency [14] | Potency [15] | Potency [16] | Potency [17] | Potency [18]

Cc1cccc([N+](=O)[O-])c1
inactive: Potency [1] | activity change, positive = activation ([2]; at 92.4 µM (top of the series)) 5.45% and 0.517% | Potency [4] | Potency [5] | outcome [6] | Potency [7] | outcome [8] | outcome [19] | max response [9] 1.89% and 2.13% | Potency [10] | Potency [11] | outcome [12] | Potency [13] | Potency [14] | outcome [20] | Potency [15] | Potency [16] | Potency [17] | Potency [18]

CCC[CH2][Sn]([Cl])([Cl])[Cl]
inactive: Potency [1] | activity change, positive = activation ([2]; at 92.4 µM (top of the series)) 3.29% and -6.08% | outcome [3] | Potency [4] | Potency [5] | outcome [6] | Potency [7] | outcome [8] | outcome [19] | Potency [10] | outcome [12] | Potency [13] | Potency [14] | outcome [20] | Potency [15] | Potency [16] | Potency [17] | Potency [18]

C=CC(N)=O
inactive: Potency [1] | activity change, positive = activation ([2]; at 92.4 µM (top of the series)) 7.14% | outcome [3] | Potency [4] | Potency [5] | outcome [6] | Potency [7] | outcome [8] | max response [9] 0.5% and -10.4% | Potency [10] | Potency [11] | outcome [12] | Potency [13] | Potency [14] | Potency [15] | Potency [16] | Potency [17] | Potency [18]

CC(C)NC(=O)N1CC(=O)N(c2cc(Cl)cc(Cl)c2)C1=O
inactive: Potency [1] | activity change, positive = activation ([2]; at 92.4 µM (top of the series)) -27.3% and -5.72% | outcome [3] | Potency [5] | outcome [6] | Potency [7] | outcome [8] | outcome [19] | Potency [10] | Potency [11] | outcome [12] | Potency [13] | Potency [14] | Potency [15] | Potency [16] | Potency [17] | Potency [18]
